# Screening data (PubChem)
# H9c2 protect = myocardial damage modulation in H9c2 cells; H9c2 cardiomyocytes, H2O2 injury protection, ATPLite, 2 h; protection from H2O2 cell death, % at 20 µM; 360,000 tested, 0.63% active;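 active = compounds giving at least 50% protection of heart cells from peroxide-induced death in the single-dose screen, raw or plate-pattern-corrected value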;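 note: 0% = DMSO wells with peroxide and 100% = DMSO wells without peroxide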
# HSV augment = increases HSV replication in cells | HSV replication augmentation in cells, fold increase | maximum fold increase | 220,000 tested, 0.005% active | AID 1956; in the data active = maximum fold increase above about 1.5; inconclusive = no clear call, values can overlap the other calls; tested in PC3 cells
# CR mimetic SO = lowers age-related superoxide in aged yeast cells. S. cerevisiae aged cells, superoxide DHE fluorescence; stronger effect = lower value. superoxide response (% of plate mean), % at 10 µM. 330,000 tested, 0.18% active. AID 2690;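 active = superoxide response under a set limit, about three screen SD below normal, cut at about 65% in these data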;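 note: yeast aged for seven days with compound at 30 °C before DHE staining; 100% = average MFI of all compound-treated wells on the plate with controls excluded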
# MIN6 prolif = MIN6 beta-cell proliferation induction | MIN6 cells proliferation, ATPlite luminescence, 48 h; cells starved in 0.2% serum; 100% = growth in 10% serum | proliferation, % at 10 µM | 330,000 tested, 0.29% active | AID 2380;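 active = compounds whose signal lies at least 3.5 SD above the mean of all wells on their plate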;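 note: 0% = DMSO-treated cells in low-serum medium and 100% = 10% serum control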
# V-ATPase pH = yeast V-ATPase proton transport regulation by pHLuorin | S. cerevisiae, pHLuorin cytosolic pH fluorescence | response, % at 10 µM | AID 504577 | 350,000 tested, 0.37% active; in the data active = response mostly above about 7.3%, no sharp cut-off; inactive = mostly below about 5.4%; note: actives read high
# p-CIP stab down = compounds decreasing mouse p/CIP protein stability; Q05BA5; F442A p/CIP-EGFP cells, EGFP fluorescence, 16 h; decrease of EGFP signal, % at 10 µM; 290,000 tested, 0.01% active; AID 1984;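 active = EGFP signal decrease of at least 30% at 10 µM or well 3 SD below plate mean, unless failing retest; inactive = the rest, including hits failing retest or dose response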
# The depositor's hits bear a star; i = inactive; ? = inconclusive; · = no result given. Shown are actives, neighbours in structure and some others; about 1.4% of the full set was active somewhere.
SMILES,H9c2 protect,HSV augment,CR mimetic SO,MIN6 prolif,V-ATPase pH,p-CIP stab down
Cc1cc(N)n(-c2nc(-c3cccnc3)nc3ccccc23)n1,86*,i,97,0,-3,-23
Cc1ccc(-c2nnc(SCC(=O)NC(=O)Nc3ccc(C)cc3C)n2N)cc1,-2,i,95,0,3,10
Cc1c(N=Cc2cc3c(cc2[N+](=O)[O-])OCO3)cccc1[N+](=O)[O-],72*,·,90,0,0,·
O=C(N/N=C/c1ccccn1)c1cccs1,56*,i,121,-2,3,6
CN(C)c1cccc(C(=O)OCC(=O)NCC2CCCO2)c1 (configuration not stated),-8,i,102,-3,-2,-1
O=C(CSc1nc2c(cnn2-c2cccc(Cl)c2)c(=O)[nH]1)NCCC1=CCCCC1,3,·,61*,-2,2,·
O=C(O)c1ccc2c(c1)S(=O)(=O)c1cc(N3CCN(c4cnccn4)CC3)ccc1C2=O,50*,·,·,·,1,·
NC(=O)COc1ccc2oc(=O)cc(-c3cc4ccccc4o3)c2c1,71*,·,88,-2,6,-2
COc1cccc(-n2cc(CNCc3cn(C)nc3-c3ccccc3F)cn2)c1,-13,i,94,-3,14*,3
O=C(Cc1n[nH]c(=O)c2ccccc12)OCC(=O)c1ccc(F)cc1,42,·,104,-1,-1,·
COc1cccc(NCc2cc3c(C(C)(C)C)nn(-c4ccccc4)c3[nH]c2=O)c1,10,i,96,-4,2,2
COc1cc(C(=O)N/N=C/c2ccc(OC(=O)c3ccccc3Cl)c(OC)c2)ccc1O,66*,·,114,-7,-4,-2
COc1ccccc1OCC(=O)Nc1sc2c(c1C(=O)NCC1CCCO1)CCC2 (configuration not stated),64*,i,74,0,3,-1
CCOc1ccc(S(=O)(=O)N(C)CCO)cc1-c1nc2c(C(C)(C)C)nn(C)c2c(=O)[nH]1,56*,·,89,0,4,-8
CC(C)Cn1c(=O)c(C(=O)NCc2ccccn2)c(O)c2ccccc21,56*,i,104,-3,1,-11
CC(C)(C)c1ccc(OCCCC(=O)NNC(=O)c2ccccc2O)cc1,52*,·,107,-5,3,·
Cc1ccc(-c2nnc(NCc3nc4ccccc4[nH]3)c3ccccc23)cc1S(=O)(=O)N1CCOCC1,86*,i,103,-3,2,-1
Cn1ncc(Cl)c1C(=O)N/N=C/c1ccccn1,51*,i,99,-1,1,-7
CCN(C(=O)COc1cccc2cccnc12)C1CCS(=O)(=O)C1 (configuration not stated),-1,i,105,-1,-3,-10
N#C/C(=C/c1ccc(F)cc1)S(=O)(=O)c1ccccc1,-1,i,127,-4,-1,-1
O=C(C1=COCCO1)N1CCN(C(c2ccccc2)c2ccccc2)CC1,-5,i,92,-1,-5,-9
CN(C)S(=O)(=O)c1cccc(NC(=O)COC(=O)c2ccc([N+](=O)[O-])o2)c1,102*,i,104,0,3,-4
Cc1ccc(S(=O)(=O)N2CCN(C(=O)c3ccc4nc[nH]c4c3)CC2)cc1,-1,·,93,0,15*,·
O=C(N/N=C\c1ccccn1)C1COc2cc3ccccc3cc2O1 (configuration not stated),86*,i,102,-1,1,-4
CCOC(=O)c1ccccc1NC(=O)COC(=O)CCC(=O)c1ccccc1,1,·,105,2,0,-13
SMILES,H9c2 protect,HSV augment,CR mimetic SO,MIN6 prolif,V-ATPase pH,p-CIP stab down
O=C(NNC(=O)c1cc(Br)ccc1O)c1csc(N2CCOCC2)n1,66*,·,106,-6,0,·
COc1ccc(OC)c(/C=N/Nc2nncn2/N=C/c2cc(OC)ccc2OC)c1,81*,i,87,0,0,-8
O=C(NCCS(=O)(=O)N1CCN(c2ccccc2F)CC1)c1cccs1,-2,·,99,0,-2,·
CCC(C(=O)NCc1ccc(F)cc1)N(Cc1ccco1)C(=O)c1snc(C(N)=O)c1N (configuration not stated),1,i,91,-1,4,-1
COC(=O)Oc1ccc(/C=C/C(=O)OC(C)C)cc1OC(=O)OC,54*,i,106,-3,-2,-2
O=C(COC(=O)Cn1[nH]c(=O)c2ccccc2c1=O)NNC(=O)c1ccc(Br)cc1,83*,·,97,0,-4,·
Cc1ccc(-c2nn(-c3ccccc3)c3[nH]c(=O)c(CNCc4ccccc4)cc23)cc1,52*,i,93,-4,0,10
O=[N+]([O-])c1ccc(Nc2nc(N/N=C/c3cccc(F)c3)nc(N3CCCC3)n2)cc1,84*,i,112,0,-2,5
COc1cc(-c2cc(=O)c3c(O)c(OC)c(OC)c(O)c3o2)ccc1O,0,i,79,1,3,2
O=C(Nc1nnc(C2CC2)s1)c1cc(-c2ccccc2)nn1-c1ccccc1,52*,i,104,-3,3,-6
O=C(Cn1[nH]c(=O)c2ccccc2c1=O)NCC1COc2ccccc2O1 (configuration not stated),57*,·,86,3,0,·
Cc1ccccc1N(C(=O)c1snc(C(N)=O)c1N)C(C(=O)NCc1ccccc1)c1ccc(O)cc1 (configuration not stated),51*,·,93,2,7,-15
CCOc1cccc(NC(=O)/C(C#N)=C\c2cn(CC(=O)O)c3ccccc23)c1,1,·,100,0,-1,-18
O=C(NC1CCCC1)C(c1ccco1)N(C(=O)c1ccco1)c1ccccc1 (configuration not stated),3,·,104,-3,9,-10
O=[N+]([O-])c1ccc(C=Nc2ccc(Cl)c([N+](=O)[O-])c2)s1,-18,i,·,-5,145*,-18
COc1ccccc1N(CC(=O)N1CCOCC1)S(C)(=O)=O,-3,·,104,-4,1,-7
CCN1C(=O)[C@H]2[C@H]3CN=C(SCc4ccc(C#N)cc4)N3[C@@](Cc3ccccc3)(C(=O)OC)[C@H]2C1=O,55*,·,96,·,1,·
COc1ccc(C(=S)N2CCCC2)cc1Br,2,·,93,-3,-2,5
CCOC(=O)c1n[nH]c(=O)c2ccccc12,36,i,94,1,0,-9
Cc1ccc(S(=O)(=O)N2CCOCC2)cc1NC(=O)CSc1nnc(NC2CC2)s1,10,·,115,-3,-1,·
COc1cccc(N(CC(=O)NCC2CCCO2)C(=O)CNS(=O)(=O)c2ccccc2)c1 (configuration not stated),2,i,95,8.4*,-3,9
CC(C)(C)C(=O)OCc1nc(-c2ccc(C(F)(F)F)cc2)cs1,-23,i,107,-2,21*,-22
COc1ccc2nc(C)cc(SCC(=O)N/N=C/c3ccco3)c2c1,-3,·,90,0,0,-16
